GLP1R cytotox: qHTS of GLP-1 Receptor Inverse Agonists: Cytotox Screen | HEK293 cAMP-luciferase reporter cells, luminescence, 24 h | Potency, µM (doses to about 38.3 µM), for inactives: top-dose activity change, negative = inhibition, hits mostly inhibitors | 0.13% of 410,000 active;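 also: loss of luciferase light is scored as toxicity; % is scaled to controls: 0 for no effect and ±100 for the full control effect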
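Seeding density was 200 cells/uL; after overnight-length (12 h) culture, 23 nL compounds went on for 24 h at 37 °C. Readout used a luciferase detection reagent, luminescence taken after 12 min at room temperature.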
GLP1R inv ag: qHTS of GLP-1 Receptor Inverse Agonists (Inhibition Mode). Glucagon-like peptide 1 receptor (Homo sapiens), P43220. HEK293 GLP-1R CRE-luciferase, luminescence, 24 h; GLP-1R form is constitutively active. Potency, µM (top dose mostly 38.3 µM), for inactives: top-dose activity change, negative = inhibition, most hits filed as inhibitors. 1.6% of 410,000 active. AID 624417, 2012; also: % is scaled to controls: 0 for no effect and ±100 for the full control effect; nearly all actives have a fitted effect of over 55% in size
Target sequence (P43220 whole entry, looked up): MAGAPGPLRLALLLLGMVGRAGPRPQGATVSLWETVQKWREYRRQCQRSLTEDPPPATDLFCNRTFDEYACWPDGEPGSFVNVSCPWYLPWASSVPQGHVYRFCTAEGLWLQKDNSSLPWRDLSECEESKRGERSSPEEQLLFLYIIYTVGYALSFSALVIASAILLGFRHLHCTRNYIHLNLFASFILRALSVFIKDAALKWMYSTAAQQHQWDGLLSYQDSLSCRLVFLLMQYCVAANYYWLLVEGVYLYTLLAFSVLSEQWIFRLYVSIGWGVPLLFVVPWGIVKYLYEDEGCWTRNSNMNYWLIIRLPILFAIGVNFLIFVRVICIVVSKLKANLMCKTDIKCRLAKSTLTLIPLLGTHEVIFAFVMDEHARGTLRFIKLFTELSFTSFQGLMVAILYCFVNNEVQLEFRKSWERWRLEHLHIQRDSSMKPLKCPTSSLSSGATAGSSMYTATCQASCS
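Assay principle: reduced luminescence from a cAMP-responsive reporter in HEK293 cells co-expressing a constitutively active GLP-1R. Conditions: 24 hr compound incubation, 37 deg C, 5% CO2.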
PTHR1 agonist: qHTS for PTHR1 Agonists: Primary Screen; Parathyroid hormone/parathyroid hormone-related peptide receptor (Homo sapiens), Q03431; HEK293 GP2 PTHR1 cells, GloSensor cAMP luminescence, 1 h; Potency, µM (titrated, usually from 115 µM), for the others: at the highest dose activation, actives largely listed as activators; 0.075% of 410,000 active; AID 743266, 2014; also: nearly all actives have a fitted effect of over 55% in size
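HEK-293-derived GP2 cells expressing PTHR1 and a GloSensor cAMP reporter, 3,000/well, plated overnight, given luciferin plus IBMX (each 0.5 mM as added) for 1 h at 37 °C, then compound for 1 h at 37 °C. Luminescence was read after 15 min at room temperature.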
GLP-1R agonist: qHTS of GLP-1 Receptor Agonists; 0.007% of 380,000 active; HEK293 GLP-1R CRE-luciferase, luminescence, 4-6 h; cells express a hypersensitive GLP-1R form; Glucagon-like peptide 1 receptor (Homo sapiens), P43220; AID 624172, 2012; Potency, µM (highest dose often 45.6 µM), for inactives: at the highest dose activation, hits mostly activators; also: % of control where 0% means no effect
Numbers without * were called inactive; i = inactive; ? = inconclusive; · = not tested or not shown; ! = a repeat was not active; [ ] = remark or other dose. Sampled rows, rich in hits. Any-hit rate of the full collection: about 1.7%. Calls follow the shape of the dose curve; as a rule, active = well fitted curve in the direction sought with a large enough effect; inconclusive = small, poorly fitted or top-dose-only effect, or another doubt; inactive = no such curve, though single readings can be large; an effect the other way counts as inactive or inconclusive. Potency is read from the fitted curve at half-maximal effect.

SMILES	GLP1R cytotox	GLP1R inv ag	PTHR1 agonist	GLP-1R agonist
CCc1ccc(-c2nc(CN3CCC(C(=O)NCCc4ccc(Cl)cc4)CC3)c(C)o2)cc1	0%	6%	i	·
CCOc1ccccc1NC(=O)c1c(NCc2cccs2)sc2c1CCCCC2	-15%	13µM*	-24%	·
COc1ccc(N(C(=O)COc2c(C)cccc2C)S(=O)(=O)c2ccc(Cl)cc2)cc1	0%	10µM*	-9%	·
CCCCN1CC(COCc2ccccc2)Oc2cccc(Oc3ccc(F)cc3)c2S1(=O)=O (stereo not given)	-7%	3.5µM*	-11%	7%
Cc1nn(Cc2c(F)c(F)c(F)c(F)c2F)c(C)c1NC(=O)c1ccc(COc2ccccc2Cl)cc1	-15%	-8%	-14%	1%
c1ccc(OCCNc2nc(NCC3CC3)nc3ccsc23)cc1	-10%	8.9µM*	-44%	-2%
O=C(Cc1c[nH]c2ccccc12)N1CCN(S(=O)(=O)c2cccc(Cl)c2Cl)CC1	?	10µM*	-26%	-3%
COc1ccc2nc(NC(=O)C3CSC4(C)CCC(=O)N34)sc2c1 (stereo not given)	-5%	-27%	-25%	-4%
COc1ccc(-c2ccc(/C=N/NC(=O)Cc3nnc(N)s3)o2)cc1Cl	-44%	11µM*	-5%	-4%
CCCOC(=O)c1cccc(Nc2nc(C(=O)OCC)nc3ccccc23)c1	-28%	?	-22%	·
O=C(Nc1ccccc1)Nc1ccc(-n2ccc(C(F)(F)F)n2)cc1	-22%	7.1µM*	-2%	10%
CCOc1ccc(/C=N/NS(=O)(=O)c2ccc(C)cc2)cc1OC	0%	20%	-39%	7%
COC(=O)c1c(NC(=O)CSc2nc3ccccc3c(=O)n2Cc2ccco2)sc(C)c1C	6%	16%	-21%	2%
CC(=O)Nc1ccc(SC[C@H](C)CN2CC[C@H](C(C)(C)C)CCC2=O)cc1	-32%	10µM*	-89%	4%
COc1cccc(NC(=O)CN(C)C(=O)c2ccc(Cl)c(S(=O)(=O)N3CCCCCC3)c2)c1	-5%	8.9µM*	-30%	16%
CCc1cccc(C)c1NC(=O)CN1CCCN(Cc2ccccc2Cl)S1(=O)=O	6%	1%	-13%	·
CCc1nc2nc(C)cc(Nc3ccc(Br)cc3F)n2n1	1%	10%	13%	·
Cc1cccc(C)c1NC(=O)c1ccc(-c2ccc(Cl)cc2Cl)o1	-2%	1.6µM*	-38%[57.5 µM]	-8%
O=C(Nc1cccc(C(F)(F)F)c1)Oc1ccc(Cl)c2cccnc12	0%	13µM*	i	-1%
CCOc1ccc(CCNC(=O)C2CCC(CNS(=O)(=O)c3ccc(Cl)cc3)CC2)cc1OCC (stereo not given)	0%	-13%	i	·
COc1ccc(-c2cc(C3CCN(CC(O)C(F)(F)F)CC3)[nH]n2)cc1 (stereo not given)	11%	-23%	-23%	-5%
CC(=O)/C(=N/Nc1ccccc1[N+](=O)[O-])N1CCCc2ccccc21	?	10µM*	-8%	21%
CN(C)CCCNC(=O)/C=C/c1ccc2c(c1)OCO2	1%[1.53 µM]	2%	i	-6%
c1ccc(COc2ncnc3c2ncn3CCCNCC(c2ccccc2)c2ccccc2)cc1	11µM*	?	-27%	-8%
CCN(C(=O)CSc1nc2n[nH]c(C)c2c(=N)n1-c1cccc(OC)c1)c1cccc(C)c1	-19%	?	i	·
SMILES	GLP1R cytotox	GLP1R inv ag	PTHR1 agonist	GLP-1R agonist
CCN(CC)CCNC(=O)c1ccc(NC(=O)COc2ccc3c(c2)CCC3)cc1	-16%	4.5µM*	22%	7%
CCC(Sc1nc(-c2ccccc2)[nH]c1S(=O)(=O)c1ccc(C)cc1)C(=O)O (stereo not given)	6%	8%	0%	·
O=C(Nc1ccc(-c2cc(C(F)(F)F)nn2-c2ccccc2)cc1)c1cccc(F)c1	-20%	?	-18%	·
Cc1ccc(-c2ccc(/C=N/NC(=O)Cc3nnc(N)s3)o2)cc1Cl	-2%	?	-2%	2%
CC1(C)CC(n2c(NCCO)nc3c(c2=O)C2(CCCC2)Cc2ccccc2-3)CCO1 (stereo not given)	-16%	?	i	15%
O=S(=O)(Nc1cccc2c1CCCC2)c1cccc(C(F)(F)F)c1	-4%	10µM*	i	6%
Cc1oc(-c2ccc(Cl)cc2)nc1CSCC(=O)NC1CCN(Cc2ccccc2)CC1	-8%	?	-84%	2%
CSC[C@H]1CN(CCc2ccccc2)C(=O)[C@@H]1CC(=O)Nc1ccc(Br)cc1	-13%	10µM*	-33%	5%
CCN(CC)CCSc1nc2c([nH]1)c(=S)n(C)c(=O)n2C	5.6µM*	?	-7%	1%
CCC(C)NC(=O)CCc1c(C)nc2c(c(C)nn2-c2ccc(C)cc2)c1C (stereo not given)	-3%	9%	i	·
COc1ccc(C2C(=O)N(C3CCC(C)CC3)CC(=O)N2CCc2ccccc2)cc1OC (stereo not given)	3%	-2%	i	·
CC(=O)c1cccc(NC(=O)Cc2ccc(NC(=O)N3CCCCc4ccccc43)cc2)c1	3%	?	-21%	·
COC(=O)c1ccc(Cn2c(O)c(N=NC(N)=S)c3ccccc32)o1	?	10µM*	?	10%
Cc1ccc(-c2c(C(=O)NCCc3ccc(Cl)cc3)oc(=O)c3ccccc23)cc1	5%	4.5µM*	17%	-11%
Cc1ccc(CSCc2nnc(SCC(=O)N3CCN(c4ccccc4)CC3)n2C)cc1	16%	7.9µM*	-45%[57.5 µM]	0%
CCOC(=O)c1cc2c(=O)n3ccccc3nc2n(CC2CCCO2)c1=NC(=O)c1cccc(C(F)(F)F)c1 (stereo not given)	33%	4%	2%	·
CC(C)(C)OC(=O)N1CCC(c2c(C(=O)NCC3CCN(C4CCCC4)C3)cnn2-c2ccccc2)CC1 (stereo not given)	0%	?	i	11%
CCN(CC)c1ccc(NC(=O)C2CC3CCC2C3)cc1 (stereo not given)	-15%	7.9µM*	0%[57.5 µM]	0%
Cc1ccsc1/C=N\NC(=O)c1n[nH]c2c1CCC2	?	2.8µM*	-32%	-21%
O=C1c2ccccc2C(=O)N1CC(=O)N1c2ccccc2CCc2ccccc21	-21%	0%	i	-3%
O=C(CC1C(=O)NCCN1C(=O)Nc1ccc(Cl)cc1)Nc1ccc(F)cc1 (stereo not given)	-10%	11µM*	14%	7%
CCN(CC)CCNC(=O)c1ccc2c(c1)N(Cc1ccccc1)C(=O)c1ccccc1S2=O (stereo not given)	-2%	-18%	-18%	-2%
CCc1ccc2nc(NC(=O)C3CSC4(C)CCC(=O)N34)sc2c1 (stereo not given)	-17%	5.6µM*	i	12%
Cc1cc(NC(=O)CSc2nc(-c3ccco3)cc(C(F)(F)F)n2)n(-c2ccccc2)n1	-11%	-25%	-7%[57.5 µM]	9%
CC1=CC(C)(C)NC(=S)N1c1ccc(C)cc1	?	?	-3%[57.5 µM]	-4%
O=C(Oc1cccc2cccnc12)c1cccc(N2C(=O)C3C4CCC(C4)C3C2=O)c1 (stereo not given)	2.5µM*	2.8µM*	5%	1%
